The whole screen tested about 2,300 compounds, of which about 1,400 (61%) were called active. Inconclusive results (about 29%) are left out. Calls follow the shape of the dose curve; as a rule, active = well fitted inhibition curve with a large enough effect; inconclusive = small, poorly fitted or top-dose-only effect, or effect the other way; inactive = no such curve, though single readings can be large or run the other way. So high a share suggests a set chosen from earlier hits. The list shows a part of the results.
Potency is read from the fitted curve at half-maximal effect.

The nature of this assay: Confirmation screen for delayed death inhibitors of the malarial parasite plastid, 96 hour incubation. Also: nearly all actives have a fitted effect of over 60% in size. The conditions noted are these: P. falciparum luciferase growth in erythrocytes; series mostly up to 28.7 µM. The source says: The goal of this screen is to discover new antimalarial compounds that act by inhibiting the development of the apicoplast in the malarial parasite Plasmodium falciparum. The biochemical processes that make this organelle essential for erythrocytic stage parasites are not well understood. However, antibiotics, such as azithromycin and tetracycline, which target the apicoplast translational machinery, have a potent antimalarial effect. […] We have developed a cell-based assay that measures parasite growth based on the expression of an integrated copy of a firefly luciferase reporter. To detect small molecules that cause this "delayed death phenotype, erythrocytes infected with the luciferase-expressing parasites were incubated with compounds for either one or two generations, corresponding to 48 and 96 hours, respectively. Compounds that inhibit parasite growth in the second generation, but not the first, should be enriched in antimalarials that target the apicoplast. Growth inhibition is detected by a decrease in luciferase activity. MLPCN Grant: R21 NS059500 Assay Provider: David Fidock and Eric Ekland, Columbia University Keywords: NIH Roadmap, MLPCN, MLI, MLSMR, qHTS, NCGC, qHTS, malaria, luciferase, viability
Four microliters of culture medium (RPMI 1640 with 0.5% w/v Albumax (GIBCO), 24 mM sodium bicarbonate and 10 ug/mL gentamycin) were dispensed by a Multi-drop Combi into white solid 1536-well plates (Grenier) and 23 nL compound was added by a pin tool. Four microliters of infected erythrocytes (2% hematocrit, 0.1% parasitemia final concentration) in culture medium were dispensed and the plates incubated for 96 hours at 37 C in 5% CO2. Two microliters of luciferase detection reagent was added and luminescence was detected by a ViewLux (PerkinElmer) reader
On to `C=C1C(=O)O[C@@H]2C[C@@H](C)[C@@H]3C=CC(=O)[C@@]3(C)[C@@H](OC(C)=O)[C@H]12`, for which the Potency was 1.41 µM (active). Under `Cc1ccc(-c2nc(-c3cccnc3)sc2CC(=O)Nc2ccc(C)c(Cl)c2)cc1` stands 4.47 µM (active). For the compound `Cc1cc(C(C)(C)C)cc(C)c1CCNC(=O)c1ccc[n+]([O-])c1`, the Potency is 12.6 µM (active).

Regarding `CN(CCCN1c2ccccc2CCc2ccccc21)CC(=O)c1ccc(Cl)cc1`, the Potency was 12.6 µM (active).

For the compound `O=c1cc(CSc2ccc(Cl)cc2)nc(-c2ccccn2)[nH]1`, the Potency was 3.16 µM (active). Under `N#Cc1c(SCC(=O)Nc2ccc(C(F)(F)F)cc2)sc2c(O)cc(=O)[nH]c12` stands 0.0891 µM (active). Under `O=C(Cn1c(=O)sc2ccccc21)Nc1nc2c(s1)CCCC2` stands “inactive”.

As to `COc1ccc(-c2c(-c3ccc(OC)c(C)c3O)n[nH]c2C)cc1`, the Potency is 10 µM (active).

Consider `S=C(NCc1ccncc1)Nc1ccc(Br)cc1Cl`, for which the Potency is 12.6 µM (active). `CN(c1ccccc1)S(=O)(=O)c1nnc(NC(=O)COc2ccccc2F)s1`: the Potency was 12.6 µM (active).

Take `CC(C)(C)NC(=O)[C@H]1CN(Cc2cccnc2)CCN1C[C@@H](O)C[C@@H](Cc1ccccc1)C(=O)N[C@H]1c2ccccc2C[C@H]1O`: the Potency was 3.98 µM (active). With `COc1ccc(-c2cc(C(=O)N/N=C/c3ccc4c(c3)OCO4)c3ccccc3n2)c(OC)c1` the figure was 11.2 µM (active); with `COc1ccc2nc3sc(C(=O)NCCN4CCc5ccccc5C4)cc3cc2c1`, 2.24 µM (active). Regarding `Cc1ccc(-n2nc3c(=O)n(CCCC(=O)NCc4ccco4)nc(C)c3c2C)cc1`, the Potency is 2.24 µM (active). Regarding `CCN(C(=O)c1cc2c(=O)n3ccccc3nc2n1CCCOC)C1CCCCC1`, the Potency is 10 µM (active). With `C=CCC1(O)C(=O)N2C(=C1C(=O)OCC)c1ccc3ccccc3c1CC2(C)C` (stereo unspecified) the figure was 10 µM (active); with `CCOC(=O)[C@H]1[C@H]2COc3cc(OC)ccc3[C@@H]2N2C(=O)N(c3ccc(Cl)cc3)C(=O)[C@@]12C`, “inactive”. For `O=C(c1ccc(OC2CCN(Cc3ccccc3OC(F)F)CC2)cc1)N1CCCC1`, the Potency was 2.51 µM (active).

For the compound `CCCN1CCC(NC(=O)CC2C(=O)NCCN2Cc2cccc(OC)c2)CC1` (stereo unspecified), the Potency entry is “inactive”.

Regarding `COCCn1c(SC(C)C(=O)Nc2ncc(Cl)cc2Cl)nc2ccccc21` (stereo unspecified), the Potency was 15.8 µM (active). Consider `CCc1nnc(NC(=O)CSc2ncnc3c2cnn3-c2ccc(OC)cc2)s1`, for which the Potency is 12.6 µM (active). On to `CC(=O)Nc1sc2c(c1-c1nc3ccccc3s1)CCN(C(C)C)C2`, for which the Potency was 0.316 µM (active). Under `COc1cc(-c2nnc(NC(=O)CCS(=O)(=O)c3ccccc3)o2)cc(OC)c1OC` stands 12.6 µM (active); under `CCOC(=O)N1CCN(C(=O)c2ccc(Cl)c(S(=O)(=O)N3CCCC3)c2)CC1`, 12.6 µM (active). For the compound `CC(C)(C)n1ncc2c(=O)n(Cc3ccccc3Br)cnc21`, the Potency was 12.6 µM (active). Under `CCCc1cc(=O)n2nc(N3CCC(C(=O)NCc4ccc(C)o4)CC3)sc2n1` stands 8.91 µM (active).

The values are drawn from PubChem BioAssay AID504848 (National Center for Advancing Translational Sciences (NCATS), 2011).
